# Sampled rows, rich in hits. Any-hit rate of the full collection: about 27%.
# sEH inhibitor = soluble epoxide hydrolase (human) inhibition. AID 707. inhibition, % at 2 µM. recombinant human sEH enzymatic activity assay. P34913. 0.34% of 91,000 active; in the data active means inhibition above about 80%
# CYP2C9 activ = increases human cytochrome P450 2C9 activity. recombinant CYP2C9, luciferin-H conversion, luminescence; hits give high values; factor 1 = untreated enzyme, 0 = blocked. activation factor at 5 µM. 1.4% of 96,000 active. AID 1024;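 active means activation factor of 2 or more for CYP2C9 at a 5 µM dose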;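 further: 0 = sulfaphenazole-blocked wells and 1 = vehicle-only wells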
# sEH activator = increases human soluble epoxide hydrolase activity. P34913. 0.04% of 91,000 active. purified human sEH enzymatic activity, activator screen. activation, % at 2 µM; in the data active means activation above about 37%
# CYP2C19 activ = increases human CYP2C19 enzyme activity. recombinant CYP2C19, luciferin-H EGE luminescence; hits give high values; 0 = fully inhibited enzyme, 1 = untreated enzyme. activation factor at 5 µM. 96,000 tested, under 10 active;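 active means activation factor of at least 2 at 5 µM in the primary screen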;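 further: 0 = wells with 2.5 mM tranylcypromine and 1 = vehicle-only wells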
# Target sequence (P33261 whole entry, looked up): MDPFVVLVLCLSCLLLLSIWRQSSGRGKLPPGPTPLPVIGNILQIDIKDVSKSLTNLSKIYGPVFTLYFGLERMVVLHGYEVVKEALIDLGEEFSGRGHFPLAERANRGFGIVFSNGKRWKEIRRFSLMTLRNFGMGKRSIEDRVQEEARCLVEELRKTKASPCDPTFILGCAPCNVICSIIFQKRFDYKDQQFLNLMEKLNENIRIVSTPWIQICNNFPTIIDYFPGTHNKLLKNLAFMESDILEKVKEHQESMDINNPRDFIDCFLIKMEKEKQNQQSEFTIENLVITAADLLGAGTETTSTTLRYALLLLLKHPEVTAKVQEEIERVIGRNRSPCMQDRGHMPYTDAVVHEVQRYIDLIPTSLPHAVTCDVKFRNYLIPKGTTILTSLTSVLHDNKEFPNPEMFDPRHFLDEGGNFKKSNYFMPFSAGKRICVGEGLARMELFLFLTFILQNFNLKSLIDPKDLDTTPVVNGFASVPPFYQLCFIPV
# CYP2C19 inhib = inhibitors of human CYP2C19; P33261; CYP2C19 Supersomes, luciferin-H EGE luminescence, 30 min; inhibition, % at 5 µM; 21% of 96,000 active; AID 778;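 active means CYP2C19 inhibition above a set limit at 5 µM in the primary screen, cut at about 50% in these data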;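 further: plate controls were negative control wells for no effect and 2.5 mM tranylcypromine positive control for full effect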
# CYP2C9 inh = inhibitors of human CYP2C9; P11712; CYP2C9 Supersomes, luciferin-H conversion, luminescence; inhibition, % at 5 µM; 20% of 96,000 active; AID 777;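 active means blocking of liver enzyme CYP2C9 beyond about 50% at 5 µM, limit read from the data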
# * = called active by the depositor; . = not tested or not shown.
SMILES,sEH inhibitor,CYP2C9 activ,sEH activator,CYP2C19 activ,CYP2C19 inhib,CYP2C9 inh
CCCC(=O)NC(C)c1nc2ccccc2n1CC (stereo not drawn),10.0,1.4,-6.7,0.7,29.2,-36.2
CC1S/C(=C(\C#N)C(N)=O)N(c2ccc(F)cc2)C1=O (stereo not drawn),6.8,0.9,-9.3,1.1,-10.8,5.6
COCc1c(C(N)=O)nnn1-c1nonc1N,-2.2,1,2.9,1,4.0,0.0
CCN(CC)c1ccc(NC(=O)CN2CCN(CC(=O)Nc3ccccc3F)CC2)cc1,-2.1,0.9,1.6,0.8,20.1,6.9
COc1cc(NC(=O)c2cccs2)ccc1NC(=O)c1ccco1,4.7,0.3,-4.4,0.8,25.0,73.9*
Cc1nn(Cc2ccc([N+](=O)[O-])cc2)c(=O)n1-c1cccc(F)c1,9.8,0.9,-9.3,0.6,44.0,8.7
CN(CC(CC(=O)Nc1nncs1)c1ccccc1)S(=O)(=O)c1ccc(Br)cc1 (stereo not drawn),-21.0,0.4,20.1,0.1,94.5*,56.6*
CCC(C)NC(=O)CSc1nc2ccccc2c(=O)n1Cc1ccc(OC)cc1 (stereo not drawn),5.0,0.9,-2.8,0.1,85.3*,11.7
COc1ccccc1C1CC(c2ccc(Cl)cc2)Nc2ncnn21 (stereo not drawn),1.8,0.3,-3.6,0,98.1*,70.4*
Cc1ccccc1C(=O)OCn1nnc2ccccc2c1=O,.,1.7,.,1,3.0,-69.2
CCOC(=O)Cc1cn2c(=O)cc(CSCC(=O)Nc3ccc(C)c(C)c3)nc2s1,.,0.3,.,0.8,21.3,74.3*
COc1ccc(N2CCN(c3nc(NC(C)(C)C)nc(N4CCCCC4)n3)CC2)cc1,5.3,0.5,-3.1,0.8,17.1,46.1
CCOC(=O)c1oc2ccc(S(=O)(=O)n3nc(-c4ccc(C)cc4)cc3N)cc2c1C,-4.4,0,3.3,0.5,48.0,96.4*
Cc1ccc(/C=C(\C#N)C(=O)Nc2c(C)cccc2C)s1,11.8,0.4,-9.7,0.9,13.4,64.2*
CCn1cc(/C=N/N=C2\CCC3C4CCc5cc(O)ccc5C4CC[C@]23C)c(C)n1 (stereo partly drawn),5.8,0.3,-4.5,0.6,38.1,67.5*
Cc1cccc(C)c1OC(=O)CN(c1ccc(Cl)cc1)S(C)(=O)=O,.,0.8,.,1,-0.9,15.3
CC(=O)N1CCN=C1SCc1ccc(C)cc1,.,0.7,.,0.7,33.8,29.3
COc1ccc(OC)c(C(=O)CSc2nnc(-c3ccc(OC)c(OC)c3)o2)c1,1.7,1.3,-2.9,1.1,-8.5,-25.6
COc1ccc(NC2c3ccccc3C(=O)N2c2cccnc2)cc1Cl (stereo not drawn),.,0.4,.,0.2,80.6*,57.6*
O=S(=O)(NCc1ccc(Cl)cc1)c1ccc(Cl)nc1,-9.6,0.8,9.7,0.1,89.8*,17.3
COCCN1C(=O)c2ccccc2C(C(=O)Nc2ccc3c(c2)OCCO3)C1c1ccc(F)cc1 (stereo not drawn),-12.5,1,15.8,1,-2.9,1.8
CC12CCCCC1(O)[N+](=O)C1=C(CCCC1)N2[O-] (stereo not drawn),-3.5,1,2.9,1,2.9,0.9
CCOc1ccc2c(c1)c1nnc(SCC3CCCO3)nc1n2C (stereo not drawn),2.3,0.5,-4.7,0.5,47.1,47.5
Oc1ccc(Br)cc1CN1CCCCCCC1,-19.1,1.1,20.8,0.4,57.4*,-8.9
CCOC(=O)c1sc2ncn(CC(=O)NCC3CCCO3)c(=O)c2c1C (stereo not drawn),.,0.8,.,0.9,12.8,20.8
SMILES,sEH inhibitor,CYP2C9 activ,sEH activator,CYP2C19 activ,CYP2C19 inhib,CYP2C9 inh
O=C(CSCc1ccc(F)cc1)N1CCOCC1,0.8,0.8,1.5,0.4,55.9*,15.9
CC(C)OC(=O)c1nnn(-c2nonc2N)c1CN1CCc2ccccc2C1,1.0,0.3,-0.3,0.9,12.8,68.2*
NC(=O)CSc1nnc(-c2cc(-c3cccs3)nc3ccccc23)o1,-17.3,0.7,19.1,1,0.8,32.6
CCCc1nc(N2CCOCC2)c(C#N)c2c1CCCC2,5.7,0.3,-4.4,0.2,82.4*,72.1*
Cc1cc(C)n(C2=NS(=O)(=O)c3ccccc32)n1,4.3,1.2,-4.8,1.1,-6.2,-17.4
O=[N+]([O-])c1ccc(C(=Nc2cccc3ccccc23)N2CCOCC2)cc1,8.7,0.6,-9.0,0.6,37.5,38.9
CN1CCN(C(=O)c2ccc(-n3cccc3)cc2)CC1,7.8,0.6,-5.2,1,-0.3,42.5
C=CCc1ccc(OCCCOc2ccc(C)cc2OC)c(OC)c1,5.6,0.7,-7.8,0.4,59.0*,31.7
Cc1ccc(C(=O)NCc2ccc(Cl)c(Cl)c2)o1,0.8,0.7,-0.8,0.2,84.5*,34.9
COC(=O)c1ccc(CN(C(C)=O)c2ccccc2)o1,.,1,.,0.3,69.3*,1.9
CCC(C)c1ccc(NC(=O)c2cccs2)cc1 (stereo not drawn),89.5*,0.6,-89.9,0.7,25.2,36.2
Cc1cccc(-c2nc(NCCCN3CCOCC3)c3ccccc3n2)c1,-18.0,0.2,19.5,0.4,60.0*,84.5*
Cc1ccc2nc(SCC(=O)c3ccc(Cl)s3)[nH]c2c1,5.9,0.4,-4.1,0.5,47.8,60.3*
Cc1cc(C)cc(NC(=O)CCN2CC(C)OC(C)C2)c1 (stereo not drawn),.,1,.,0.7,32.8,-3.7
CCN(C(=O)CSc1nc(-c2ccccc2)c(-c2ccccc2)[nH]1)C1CCS(=O)(=O)C1 (stereo not drawn),-4.1,0.6,2.9,0.9,5.5,40.1
COC(=O)c1ccc(Cn2cnc3c(cnn3-c3ccc(C)c(C)c3)c2=O)o1,-6.6,.,7.2,.,.,.
CC(=O)c1nn(-c2cccc(Br)c2)cc1C(=O)c1ccc(C)cc1,-3.3,0.4,4.8,1,-3.8,60.8*
Cn1c(=O)n(Cc2ccccc2F)c2ccccc21,-4.9,0.6,8.7,0.3,70.4*,35.1
CCCCS(=O)(=O)NC1=NCN(CCO)CN1,.,1,.,0.9,6.3,0.2
CN(C)c1ccc(CN(C)C2CCCCC2)cc1,9.1,1,-7.8,0.1,92.8*,0.3
COCCNC(=O)CN(c1ccccc1OC)S(C)(=O)=O,9.0,1.1,-8.6,1,-3.3,-5.0
CCCC1C2C(=O)N(c3ccccc3)C(=O)C2ON1c1ccccc1 (stereo not drawn),8.7,0.4,-8.0,0.4,56.0*,55.4*
CC(C)[C@H](NC(=O)OC(C)(C)C)c1nnc(SCc2cccc(F)c2)o1,-3.0,1,3.2,1,4.8,-2.2
Cc1ccc(C)c(N2CCN(C(=O)CN(C)S(=O)(=O)c3ccc4c(c3)CCC(=O)N4)CC2)c1,35.4,0.2,-37.1,0.5,50.6*,81.6*
Cc1c(CCO)c(=O)n(C)n1C(=O)c1ccc(Cl)cc1,9.3,1,-8.8,0.4,55.8*,4.4
COc1ccc(-c2nnnn2CCc2ccccc2)cc1,-4.5,0.3,4.0,0,97.9*,71.4*
